# Test results from PubChem BioAssay AID1159580 (chemical genetic matrix, 2015).
# The campaign covered roughly 5,500 compounds. About 2,000 (36%) were called active. Another 18% or so got no clear call; they are omitted. This is one part of the list. Values without a mark were called inactive. Rule as the data show it: active = normalized growth mostly below about 0.91 (no sharp cut-off); inconclusive = no clear call, values can overlap the other calls; inactive = mostly above about 0.92.
# Test: chemical genetic growth profiling, strain panel (AID 1159580);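 also: tested at 20 µM; growth read once vehicle control cultures reached saturation at 30 °C; 1 = growth at the plate median or of vehicle wells; lower values mean less growth of the strain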
# Details: growth OD
structure (smiles),measurement,setting,value
CC(C)=CCCC1(C)C=Cc2c(O)c3c(c(CC=C(C)C)c2O1)OC12C(=CC4CC1C(C)(C)OC2(C/C=C(/C)C(=O)O)C4=O)C3=O (stereo not drawn),normalized growth,"S. cerevisiae deletion strains, locus YJL187C, strain SWE1, active compounds read low",0.851 (active)
same,normalized growth,"S. cerevisiae deletion strains, locus YJR043C, strain POL32, active compounds read low",0.821 (active)
same,normalized growth,"S. cerevisiae deletion strains, locus YJR066W, strain TOR1, active compounds read low",0.825
same,normalized growth,"S. cerevisiae deletion strains, locus YKL009W, strain mrt4, active compounds read low",0.965
same,normalized growth,"S. cerevisiae deletion strains, locus YKL068W, active compounds read low",0.943
same,normalized growth,"S. cerevisiae deletion strains, locus YKL085W, strain MDH1 (second series), active compounds read low",0.925 (active)
same,normalized growth,"S. cerevisiae deletion strains, locus YKL085W, strain MDH1, active compounds read low",0.925 (active)
same,normalized growth,"S. cerevisiae deletion strains, locus YKL160W, strain elf1, active compounds read low",0.842 (active)
same,normalized growth,"S. cerevisiae deletion strains, locus YKR001C, strain vps1, active compounds read low",0.628 (active)
same,normalized growth,"S. cerevisiae deletion strains, locus YKR026C, strain gcn3, active compounds read low",0.973
same,normalized growth,"S. cerevisiae deletion strains, locus YKR091W, strain srl3, active compounds read low",0.96
same,normalized growth,"S. cerevisiae deletion strains, locus YLL001W, strain dnm1, active compounds read low",0.881 (active)
same,normalized growth,"S. cerevisiae deletion strains, locus YLL026W, active compounds read low",0.888 (active)
same,normalized growth,"S. cerevisiae deletion strains, locus YLL041C, strain sdh2, active compounds read low",0.958
same,normalized growth,"S. cerevisiae deletion strains, locus YLR027C, strain aat2, active compounds read low",0.827 (active)
same,normalized growth,"S. cerevisiae deletion strains, locus YLR039C, strain RIC1, active compounds read low",0.873
same,normalized growth,"S. cerevisiae deletion strains, locus YLR058C, strain SHM2, active compounds read low",0.884 (active)
same,normalized growth,"S. cerevisiae deletion strains, locus YLR102C, strain apc9, active compounds read low",0.97
same,normalized growth,"S. cerevisiae deletion strains, locus YLR113W, strain HOG1, active compounds read low",0.685 (active)
same,normalized growth,"S. cerevisiae deletion strains, locus YLR221C, strain rsa3, active compounds read low",0.871 (active)
same,normalized growth,"S. cerevisiae deletion strains, locus YLR258W, strain gsy2, active compounds read low",0.861 (active)
same,normalized growth,"S. cerevisiae deletion strains, locus YLR262C, strain YPT6 (second series), active compounds read low",0.685 (active)
same,normalized growth,"S. cerevisiae deletion strains, locus YLR262C, strain YPT6, active compounds read low",0.783
same,normalized growth,"S. cerevisiae deletion strains, locus YLR268W, strain sec22, active compounds read low",0.84 (active)
same,normalized growth,"S. cerevisiae deletion strains, locus YLR320W, strain mms22, active compounds read low",0.732 (active)
same,normalized growth,"S. cerevisiae deletion strains, locus YLR330W, strain CHS5, active compounds read low",0.756 (active)
same,normalized growth,"S. cerevisiae deletion strains, locus YLR342W, strain FKS1 (second series), active compounds read low",0.703 (active)
same,normalized growth,"S. cerevisiae deletion strains, locus YLR342W, strain FKS1, active compounds read low",0.854 (active)
same,normalized growth,"S. cerevisiae deletion strains, locus YLR357W, strain rsc2, active compounds read low",1.02
same,normalized growth,"S. cerevisiae deletion strains, locus YLR370C, strain arc18, active compounds read low",0.984
same,normalized growth,"S. cerevisiae deletion strains, locus YLR371W, strain rom2, active compounds read low",0.955
same,normalized growth,"S. cerevisiae deletion strains, locus YLR384C, strain iki3, active compounds read low",0.989
same,normalized growth,"S. cerevisiae deletion strains, locus YLR418C, strain cdc73, active compounds read low",0.487 (active)
same,normalized growth,"S. cerevisiae deletion strains, locus YML016C, strain PPZ1, active compounds read low",0.963
same,normalized growth,"S. cerevisiae deletion strains, locus YML032C, strain rad52, active compounds read low",0.879 (active)
same,normalized growth,"S. cerevisiae deletion strains, locus YML120C, strain ndi1, active compounds read low",0.855 (active)
same,normalized growth,"S. cerevisiae deletion strains, locus YML124C, strain tub3, active compounds read low",0.979
same,normalized growth,"S. cerevisiae deletion strains, locus YMR058W, strain fet3, active compounds read low",0.507 (active)
same,normalized growth,"S. cerevisiae deletion strains, locus YMR078C, strain ctf18, active compounds read low",0.98
same,normalized growth,"S. cerevisiae deletion strains, locus YMR125W, strain sto1, active compounds read low",0.938
same,normalized growth,"S. cerevisiae deletion strains, locus YMR129W, active compounds read low",0.951
same,normalized growth,"S. cerevisiae deletion strains, locus YMR205C, strain PFK2, active compounds read low",0.623 (active)
same,normalized growth,"S. cerevisiae deletion strains, locus YMR223W, strain ubp8, active compounds read low",0.853 (active)
same,normalized growth,"S. cerevisiae deletion strains, locus YMR231W, strain pep5, active compounds read low",0.911 (active)
same,normalized growth,"S. cerevisiae deletion strains, locus YMR263W, strain SAP30, active compounds read low",0.947
same,normalized growth,"S. cerevisiae deletion strains, locus YMR307W, strain GAS1, active compounds read low",0.571 (active)
same,normalized growth,"S. cerevisiae deletion strains, locus YNL067W, strain RPL9B, active compounds read low",0.93
same,normalized growth,"S. cerevisiae deletion strains, locus YNL071W, strain lat1, active compounds read low",0.324 (active)
same,normalized growth,"S. cerevisiae deletion strains, locus YNL153C, strain GIM3, active compounds read low",0.923
same,normalized growth,"S. cerevisiae deletion strains, locus YNL183C, strain NPR1, active compounds read low",0.8 (active)
same,normalized growth,"S. cerevisiae deletion strains, locus YNL209W, strain ssb2, active compounds read low",0.76 (active)
same,normalized growth,"S. cerevisiae deletion strains, locus YNL233W, strain BNI4, active compounds read low",0.772 (active)
same,normalized growth,"S. cerevisiae deletion strains, locus YNL248C, strain rpa49, active compounds read low",0.976
same,normalized growth,"S. cerevisiae deletion strains, locus YNL250W, strain rad50, active compounds read low",0.952
same,normalized growth,"S. cerevisiae deletion strains, locus YNL271C, strain bni1, active compounds read low",0.981
same,normalized growth,"S. cerevisiae deletion strains, locus YNL298W, strain CLA4, active compounds read low",0.976
same,normalized growth,"S. cerevisiae deletion strains, locus YNL307C, strain MCK1, active compounds read low",0.382 (active)
same,normalized growth,"S. cerevisiae deletion strains, locus YNL322C, strain KRE1 (second series), active compounds read low",0.964
same,normalized growth,"S. cerevisiae deletion strains, locus YNR049C, strain mso1, active compounds read low",0.978
same,normalized growth,"S. cerevisiae deletion strains, locus YNR052C, strain pop2, active compounds read low",0.928
same,normalized growth,"S. cerevisiae deletion strains, locus YOL012C, strain htz1",0.349
same,normalized growth,"S. cerevisiae deletion strains, locus YOL147C, strain pex11, active compounds read low",0.929 (active)
same,normalized growth,"S. cerevisiae deletion strains, locus YOR001W, strain rrp6, active compounds read low",0.918
same,normalized growth,"S. cerevisiae deletion strains, locus YOR061W, strain CKA2, active compounds read low",0.785 (active)
same,normalized growth,"S. cerevisiae deletion strains, locus YOR069W, strain VPS5, active compounds read low",0.975
same,normalized growth,"S. cerevisiae deletion strains, locus YOR070C, strain gyp1, active compounds read low",0.796 (active)
same,normalized growth,"S. cerevisiae deletion strains, locus YOR080W, strain dia2, active compounds read low",0.982
same,normalized growth,"S. cerevisiae deletion strains, locus YOR083W, strain WHI5, active compounds read low",0.842 (active)
same,normalized growth,"S. cerevisiae deletion strains, locus YOR106W, strain vam3, active compounds read low",0.662 (active)
same,normalized growth,"S. cerevisiae deletion strains, locus YOR136W, strain idh2, active compounds read low",0.958
same,normalized growth,"S. cerevisiae deletion strains, locus YOR144C, strain elg1, active compounds read low",0.946
same,normalized growth,"S. cerevisiae deletion strains, locus YOR184W, strain ser1, active compounds read low",0.64 (active)
same,normalized growth,"S. cerevisiae deletion strains, locus YOR231W, strain MKK1, active compounds read low",0.884
same,normalized growth,"S. cerevisiae deletion strains, locus YOR265W, strain rbl2, active compounds read low",0.886 (active)
same,normalized growth,"S. cerevisiae deletion strains, locus YOR270C, strain vph1, active compounds read low",0.632 (active)
same,normalized growth,"S. cerevisiae deletion strains, locus YOR290C, strain snf2, active compounds read low",0.836 (active)
same,normalized growth,"S. cerevisiae deletion strains, locus YOR316C, strain cot1, active compounds read low",0.97
same,normalized growth,"S. cerevisiae deletion strains, locus YPL051W, strain arl3, active compounds read low",0.764 (active)
same,normalized growth,"S. cerevisiae deletion strains, locus YPL078C, strain atp4, active compounds read low",0.885 (active)
same,normalized growth,"S. cerevisiae deletion strains, locus YPL106C, strain sse1, active compounds read low",1.01
same,normalized growth,"S. cerevisiae deletion strains, locus YPL240C, strain hsp82, active compounds read low",0.908 (active)
same,normalized growth,"S. cerevisiae deletion strains, locus YPL256C, strain CLN2, active compounds read low",0.816 (active)
same,normalized growth,"S. cerevisiae deletion strains, locus YPR119W, strain clb2, active compounds read low",0.988
same,normalized growth,"S. cerevisiae deletion strains, locus YPR141C, strain kar3, active compounds read low",0.982
same,normalized growth,"S. cerevisiae deletion strains, locus YPR163C, strain tif3, active compounds read low",0.9 (active)
same,normalized growth,"S. cerevisiae deletion strains, locus YPR167C, strain met16, active compounds read low",0.91 (active)
same,normalized growth,"S. cerevisiae deletion strains, strain wtn01, active compounds read low",0.868 (active)
same,normalized growth,"S. cerevisiae strains, strain wild type, active compounds read low",0.78 (active)
